AmpC inh no detg: qHTS Inhibitors of AmpC Beta-Lactamase (assay without detergent) | AmpC nitrocefin hydrolysis, absorbance 480 nm, 0.0001% Triton | Potency, µM (doses to about 57.1 µM), usual class: inhibitors | 330,000 tested, 0.52% active | AID 485341, 2010; note: nearly all actives have a fitted effect of over 20% in size
Target sequence (P00811 whole entry, looked up): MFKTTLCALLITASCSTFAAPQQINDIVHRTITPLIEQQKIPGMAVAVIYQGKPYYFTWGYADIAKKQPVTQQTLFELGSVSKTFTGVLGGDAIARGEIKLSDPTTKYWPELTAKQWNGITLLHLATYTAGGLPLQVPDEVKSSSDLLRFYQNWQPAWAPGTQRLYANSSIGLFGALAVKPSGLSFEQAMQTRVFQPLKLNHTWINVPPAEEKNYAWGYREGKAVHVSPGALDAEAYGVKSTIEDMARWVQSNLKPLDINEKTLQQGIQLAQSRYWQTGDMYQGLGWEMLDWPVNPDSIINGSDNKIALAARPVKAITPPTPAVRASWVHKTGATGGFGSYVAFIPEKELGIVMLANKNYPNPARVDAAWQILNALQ
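20 mM phosphate pH 7.0 + 0.01% (detergent screen) or 0.0001% Triton X-100; 5.3 nM AmpC reagent; cpd preinc 15 min RT; nitrocefin (800 uM stock) to start; A480 q20 s × 4 min; Activity was normalised to no-enzyme and no-compound control wells.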
HCMV antiviral: qHTS Assay for inhibitors of the human cytomegalovirus (HCMV); HFF cells, HCMV-luciferase reporter, 72 h; active compounds read low; activity change, negative = inhibition, % at 57.5 µM; 410,000 tested, 4.5% active; in the data active = activity change below about -60%; inconclusive = no clear call, values can overlap the other calls; inactive = above about -39%
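Compounds were evaluated in HFFs infected with an HCMV luciferase reporter virus (MOI 1 PFU/cell). Luciferase in lysates collected 72 h post infection served as the replication measure.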
FMDV antiviral: High Throughput Screening for Foot and Mouth Disease Virus Antivirals; FMDV antiviral cell-based qHTS; Potency, µM (highest dose often 57.9 µM), hits mostly inhibitors; 410,000 tested, 1.2% active; AID 1159524, 2015; calls by dose curve; tested in HEK293T cells; note: read-out not given here; nearly all actives have a fitted effect of over 45% in size
HCV inh: qHTS Assay for Inhibitors of Hepatitis C Virus (HCV); Huh7.5.1 HCVcc-Cre infection, luciferase reporter, 44 h; Potency, µM (series often up to 41.8 µM), most hits filed as inhibitors; 340,000 tested, 3.4% active; AID 651820, 2012
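After 44 h co-culture of compound, cells and HCVcc-Cre (~0.5 moi), substrate is added for 15 min at room temperature and luciferase measured over 15 sec. Cells were seeded at 1,000/well and pre-cultured 4 h.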
AmpC detergent: qHTS Inhibitors of AmpC Beta-Lactamase (assay with detergent) | P00811 | AmpC hydrolysis of nitrocefin, absorbance 480 nm, 0.01% Triton | Potency, µM (highest dose often 114 µM), most hits filed as inhibitors | 370,000 tested, 0.041% active | AID 485294, 2010; note: nearly all actives have a fitted effect of over 25% in size
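20 mM phosphate pH 7.0 + 0.01% (detergent screen) or 0.0001% Triton X-100; 5.3 nM AmpC reagent; cpd preinc 15 min RT; nitrocefin (800 uM stock) to start; A480 q20 s × 4 min; Activity was normalised to no-enzyme and no-compound control wells.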
A number is an active result; ! = repeats disagree. This is a sample that favours compounds with a hit; in the whole collection about 7.3% have one here. Unless noted, calls come from the whole dose curve; as a rule, active = well fitted curve in the direction sought with a large enough effect; inconclusive = small, poorly fitted or top-dose-only effect, or another doubt; inactive = no such curve, though single readings can be large; an effect the other way counts as inactive or inconclusive.

For OC1(C#Cc2c(-c3ccsc3)sc3ccccc23)CCCCC1 the results were HCMV antiviral inactive.
COc1ccc(-c2nsc(NC(=O)c3cccc(OC)c3)n2)cc1 was read as HCMV antiviral inconclusive, FMDV antiviral inactive and AmpC detergent inactive.
For O=C(CN1C(=O)S/C(=C/C=C/c2ccccc2)C1=O)Nc1ccc(C(=O)O)cc1 the results were AmpC inh no detg inactive, HCMV antiviral inactive, FMDV antiviral inactive, HCV inh inactive and AmpC detergent inactive.
`O=C(CSc1nc2ccsc2c(=O)n1Cc1ccccc1)NCc1ccco1` gave AmpC inh no detg inactive, HCMV antiviral inactive, FMDV antiviral inactive, HCV inh 8.91µM and AmpC detergent inactive.
C[C@H](CO)N1C[C@H](C)[C@H](CN(C)C(=O)Nc2ccc3c(c2)OCO3)OCc2cnnn2CCCC1=O was read as HCMV antiviral inactive.
Screening CCCCn1nnnc1C(c1cc2ccccc2o1)N(C)Cc1ccccc1 (stereo unspecified) returned HCMV antiviral inactive and FMDV antiviral inactive.
COc1ccc(NC(=O)c2oc3ccccc3c2NC(=O)C2CC2)cc1 was read as AmpC inh no detg inactive, HCMV antiviral inactive, FMDV antiviral inactive, HCV inh inactive and AmpC detergent inactive.
For CC(=O)OC1C(O)C(C)OC(OC2C(OC(=O)C3CCC4C(C3)OC3(CC(OC(=O)/C=C/c5ccccc5)C(C)CO3)C43CO3)OC(C)C(O)C2OC(C)=O)C1O (stereo unspecified) the results were HCMV antiviral -97.8, FMDV antiviral inconclusive and HCV inh inconclusive.
Screening Nc1ccn(C2OC(CO)C(O)C2O)c(=O)n1 (stereo unspecified) returned FMDV antiviral inactive.
For O=S(=O)(NC1CCc2ccccc21)c1ccc(S(=O)(=O)N2CCCC2)cc1 (stereo unspecified) the results were AmpC inh no detg inactive, HCMV antiviral inactive, HCV inh 11µM and AmpC detergent inactive.
For COc1ccc2c(c1)C(=NNC(=O)c1ccccn1)c1cc(OC)ccc1-2 the results were AmpC inh no detg inactive, HCMV antiviral inconclusive, FMDV antiviral inactive, HCV inh inconclusive and AmpC detergent inconclusive.
Cc1ccc(S(=O)(=O)/C(C#N)=C/c2c[nH]c3ccccc23)cc1 was read as AmpC inh no detg 17.8µM, HCMV antiviral inactive, FMDV antiviral inactive, HCV inh inactive and AmpC detergent inactive.
COc1ccccc1CNc1nc(NCc2ccccc2OC)c2sccc2n1 was read as HCMV antiviral -91 and FMDV antiviral 22µM.
Screening COCCOC(=O)C1=C(C)NC(=S)NC1c1ccc(OCC(=O)N2CC(C)OC(C)C2)c(OC)c1 (stereo unspecified) returned HCMV antiviral inactive, FMDV antiviral inactive and HCV inh inactive.
`COCCCNC(=O)CSc1nc(-c2ccc(OC)cc2)[nH]c1-c1ccc(OC)cc1` gave HCMV antiviral -112, FMDV antiviral inactive and AmpC detergent inactive.
Screening CC(=O)Nc1ccc2nc(NC(=O)c3ccc([N+](=O)[O-])s3)sc2c1 returned AmpC inh no detg inactive and AmpC detergent inactive.
For O=C(NCC1CCN(Cc2cccc(Cl)c2)CC1)Nc1ccccc1Cl the results were AmpC inh no detg inactive, HCMV antiviral inactive, FMDV antiviral inactive, HCV inh inconclusive and AmpC detergent inactive.
`O=C(NCc1ccncc1)c1cc(-c2ccc(Cl)cc2)oc1C(F)(F)F` gave AmpC inh no detg inactive, HCMV antiviral inactive, FMDV antiviral inconclusive, HCV inh 11µM and AmpC detergent inactive.
CC(C)CNc1cc(N2CCCC2)ccc1[N+](=O)[O-] was read as AmpC inh no detg inactive, HCMV antiviral inactive, HCV inh 4µM and AmpC detergent inconclusive.
`COc1cc(C=C2C(=O)C=CC2=O)ccc1O` gave HCMV antiviral -88 and FMDV antiviral inconclusive.
`COC(CN(C)C(=O)c1cn(C)c2ccc(S(=O)(=O)N(C)C3CCCCC3)cc2c1=O)OC` gave AmpC inh no detg inactive, HCMV antiviral inactive, FMDV antiviral inactive, HCV inh inactive and AmpC detergent inactive.
For CC(C)(C)NC(=O)CC1C[C@H](C(=O)N2CCCCC2)[C@@]2(CCc3ccccc3)c3[nH]c4ccccc4c3CCN2C1=O (stereo partly specified) the results were AmpC inh no detg inactive, HCMV antiviral inactive, FMDV antiviral inactive and HCV inh inactive.
For Cc1ccc(OCc2cc(C(=O)N3CCN(c4ccccc4)CC3)no2)cc1C the results were AmpC inh no detg inactive, HCMV antiviral inactive, FMDV antiviral inactive, HCV inh inactive and AmpC detergent inactive.
For Cc1ccc(OCC(=O)c2cc(C)n(C)c2C)c([N+](=O)[O-])n1 the results were AmpC inh no detg inactive, HCMV antiviral -71, FMDV antiviral inactive, HCV inh inactive and AmpC detergent inconclusive.
For CCN(CC)C(=O)c1cccc(NC(=O)c2cc(C3CC3)nc3c2cnn3C(C)C)c1 the results were AmpC inh no detg inactive, HCMV antiviral inactive, FMDV antiviral inactive, HCV inh 7.1µM and AmpC detergent inconclusive.
O=C(OCc1ccc(Br)cc1)c1ccncc1 was read as AmpC inh no detg inactive, HCMV antiviral inactive, FMDV antiviral inactive, HCV inh inactive and AmpC detergent inactive.
Screening O=C1c2ccccc2C(=O)c2ccccc21 returned FMDV antiviral inactive.
For Cn1c(=O)[nH]c(=O)c2c1nc(N1CCCCC1)n2CCCSc1nc2ccccc2s1 the results were AmpC inh no detg inactive, HCMV antiviral inactive, FMDV antiviral inconclusive, HCV inh 10µM and AmpC detergent inactive.
For O=C(NNC(=S)Nc1ccc(Cl)cc1Cl)c1cccnc1 the results were AmpC inh no detg inactive, HCMV antiviral -64, FMDV antiviral inactive, HCV inh inactive and AmpC detergent inactive.
Screening O=c1c2c(nc3c(-c4ccc(Cl)cc4)c[nH]n13)CCC2 returned AmpC inh no detg inactive, HCMV antiviral -77, FMDV antiviral inactive, HCV inh inconclusive and AmpC detergent inactive.
For O=[N+]([O-])c1ccc(/C=N/Nc2ccc3ccccc3c2)o1 the results were AmpC inh no detg inactive, HCMV antiviral -72, FMDV antiviral inactive, HCV inh inactive and AmpC detergent inactive.
Screening CC(Oc1ccccc1)C(=O)Nc1ccc(C(=O)OCc2cc(=O)n3nc(C4CC4)sc3n2)cc1 (stereo unspecified) returned HCMV antiviral inconclusive, FMDV antiviral 28.2µM and AmpC detergent inactive.
For CCn1c2ccccc2c2cc(/C=N/NC(=O)c3ccccc3C)ccc21 the results were AmpC inh no detg inactive, HCMV antiviral inactive, FMDV antiviral inactive, HCV inh 5.62µM and AmpC detergent inactive.
Cc1csc2ncnc(N3CCN(C(=O)Nc4ccc(OC(F)(F)F)cc4)CC3)c12 was read as AmpC inh no detg inactive, HCMV antiviral -64, FMDV antiviral 18µM, HCV inh 7.9µM and AmpC detergent inactive.
For COc1ccc(CCNC(=O)Cc2c(C)c3cc4c(C(C)(C)C)coc4c(C)c3oc2=O)cc1OC the results were HCMV antiviral inactive, FMDV antiviral inconclusive and AmpC detergent inactive.

Assay outcomes deposited in PubChem BioAssay by National Center for Advancing Translational Sciences (NCATS).
